According to PMC7862700, “An all-to-all approach to the identification of sequence-specific readers for epigenetic DNA modifications on cytosine”:

Assays:
Assay in all cases: DAPPL (digital affinity profiling via proximity ligation, sequencing); 10 mM Tris-HCl pH 7.5, 50 mM NaCl, 1 mM DTT, 4% glycerol, room temperature, 30 min; GST-TFs on glutathione beads, 16-mer random dsDNA library, 0.1% formaldehyde crosslink after washing; high values mean tight binding
[1] = target: ETV5 (Homo sapiens, UniProt P41161 1-510); conditions: protein: recombinant; tags: N-terminal GST; dsDNA, one strand shown
ETV5, sequence (P41161 whole entry, the tested form may be a part): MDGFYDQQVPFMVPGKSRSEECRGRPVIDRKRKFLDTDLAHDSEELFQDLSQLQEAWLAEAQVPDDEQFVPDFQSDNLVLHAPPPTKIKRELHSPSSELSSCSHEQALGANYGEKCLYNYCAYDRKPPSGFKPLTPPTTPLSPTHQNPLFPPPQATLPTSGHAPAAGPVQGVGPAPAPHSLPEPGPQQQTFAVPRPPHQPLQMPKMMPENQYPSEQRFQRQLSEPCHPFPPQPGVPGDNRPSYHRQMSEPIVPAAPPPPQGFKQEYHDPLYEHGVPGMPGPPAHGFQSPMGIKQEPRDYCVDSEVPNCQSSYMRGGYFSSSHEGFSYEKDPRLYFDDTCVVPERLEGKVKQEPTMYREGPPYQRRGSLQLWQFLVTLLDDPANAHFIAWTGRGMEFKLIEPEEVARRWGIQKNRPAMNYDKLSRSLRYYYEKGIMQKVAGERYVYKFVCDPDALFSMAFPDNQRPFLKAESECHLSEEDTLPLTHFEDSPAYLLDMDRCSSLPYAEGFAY
Method in brief: (§1)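 Binding signal is each hexamer's read frequency for a factor divided by its frequency in the tag-only sample. The factors were GST-fused human transcription factors from yeast, captured on glutathione beads, DNA-barcoded and pooled with that sample. Pools were incubated with 200 nmole of a random double-stranded 16-mer DNA library in Tris/NaCl/DTT/glycerol buffer at room temperature for 30 min, then washed, crosslinked with 0.1% formaldehyde, proximity-ligated with BsaI/T4 ligase (1 h, 37 °C), PCR-amplified and sequenced on an Illumina NextSeq500.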

[2] = target: HSF1 (Homo sapiens, UniProt Q00613 1-529); conditions: protein: recombinant; tags: N-terminal GST; chain copies: 3; dsDNA, one strand shown
HSF1, sequence (Q00613 whole entry): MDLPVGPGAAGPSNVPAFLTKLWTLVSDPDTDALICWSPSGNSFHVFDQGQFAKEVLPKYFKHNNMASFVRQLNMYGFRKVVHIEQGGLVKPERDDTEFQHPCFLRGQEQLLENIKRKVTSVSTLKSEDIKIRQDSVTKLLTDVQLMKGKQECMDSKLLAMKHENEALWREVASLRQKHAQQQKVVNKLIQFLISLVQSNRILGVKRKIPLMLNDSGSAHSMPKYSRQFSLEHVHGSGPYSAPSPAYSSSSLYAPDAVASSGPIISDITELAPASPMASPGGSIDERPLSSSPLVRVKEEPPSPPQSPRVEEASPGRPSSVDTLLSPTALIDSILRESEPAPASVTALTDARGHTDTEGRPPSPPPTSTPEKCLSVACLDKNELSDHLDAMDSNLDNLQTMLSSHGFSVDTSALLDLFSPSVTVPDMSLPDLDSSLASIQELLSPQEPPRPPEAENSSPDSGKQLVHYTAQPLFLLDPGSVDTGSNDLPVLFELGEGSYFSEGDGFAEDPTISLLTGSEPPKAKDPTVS
Method in brief: as §1

[3] = target: ELF4 (Homo sapiens, UniProt Q99607 1-663); conditions: protein: recombinant; tags: N-terminal GST; dsDNA, one strand shown
ELF4, sequence (Q99607 whole entry): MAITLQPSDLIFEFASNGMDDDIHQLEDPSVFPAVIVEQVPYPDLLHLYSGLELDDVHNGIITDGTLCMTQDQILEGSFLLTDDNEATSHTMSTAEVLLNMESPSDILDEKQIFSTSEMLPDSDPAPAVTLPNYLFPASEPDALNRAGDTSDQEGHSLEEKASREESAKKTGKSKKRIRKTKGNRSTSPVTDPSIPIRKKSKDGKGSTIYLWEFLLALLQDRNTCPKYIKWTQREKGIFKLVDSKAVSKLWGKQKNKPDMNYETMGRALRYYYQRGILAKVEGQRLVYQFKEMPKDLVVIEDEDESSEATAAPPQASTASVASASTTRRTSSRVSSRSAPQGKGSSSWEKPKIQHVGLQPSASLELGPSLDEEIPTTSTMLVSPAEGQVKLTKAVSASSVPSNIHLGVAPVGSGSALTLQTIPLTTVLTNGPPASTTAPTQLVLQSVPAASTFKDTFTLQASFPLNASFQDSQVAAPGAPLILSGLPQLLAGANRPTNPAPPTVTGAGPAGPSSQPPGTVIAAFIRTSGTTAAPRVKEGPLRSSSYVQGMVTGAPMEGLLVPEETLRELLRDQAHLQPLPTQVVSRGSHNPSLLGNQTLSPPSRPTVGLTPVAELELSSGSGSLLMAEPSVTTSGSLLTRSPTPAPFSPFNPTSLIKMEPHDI
Method in brief: as §1

[4] = target: T1, ELK4 (Homo sapiens, UniProt P28324-2 1-405); conditions: protein: recombinant; tags: N-terminal GST; dsDNA, one strand shown
T1 sequence: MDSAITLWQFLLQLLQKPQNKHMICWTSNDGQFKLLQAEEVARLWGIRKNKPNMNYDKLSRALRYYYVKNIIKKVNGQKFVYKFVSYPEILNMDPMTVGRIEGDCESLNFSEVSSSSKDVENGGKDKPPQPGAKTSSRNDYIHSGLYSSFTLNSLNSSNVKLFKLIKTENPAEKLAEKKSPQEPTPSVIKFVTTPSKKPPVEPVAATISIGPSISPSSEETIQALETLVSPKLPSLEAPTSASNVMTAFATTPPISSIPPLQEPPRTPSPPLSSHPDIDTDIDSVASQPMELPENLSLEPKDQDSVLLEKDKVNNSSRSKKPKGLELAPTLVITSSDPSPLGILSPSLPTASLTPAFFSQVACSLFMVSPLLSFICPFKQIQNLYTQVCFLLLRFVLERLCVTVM
Method in brief: as §1

[5] = target: T2, ETV2 (Homo sapiens, UniProt O00321 1-342); conditions: protein: recombinant; tags: N-terminal GST; dsDNA, one strand shown
T2 sequence: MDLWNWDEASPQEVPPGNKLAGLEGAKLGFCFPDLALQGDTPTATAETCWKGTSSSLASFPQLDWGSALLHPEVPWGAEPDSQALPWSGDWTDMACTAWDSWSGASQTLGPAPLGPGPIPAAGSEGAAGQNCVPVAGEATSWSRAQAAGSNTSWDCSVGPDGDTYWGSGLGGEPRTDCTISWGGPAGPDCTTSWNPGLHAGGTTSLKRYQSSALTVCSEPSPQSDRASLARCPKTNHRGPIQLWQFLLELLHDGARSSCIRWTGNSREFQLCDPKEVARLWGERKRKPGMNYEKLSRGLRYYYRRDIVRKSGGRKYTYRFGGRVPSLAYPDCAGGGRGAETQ
Method in brief: as §1

[6] = target: T3, ELF3 (Homo sapiens, UniProt P78545 1-371); conditions: protein: recombinant; tags: N-terminal GST; dsDNA, one strand shown
T3 sequence: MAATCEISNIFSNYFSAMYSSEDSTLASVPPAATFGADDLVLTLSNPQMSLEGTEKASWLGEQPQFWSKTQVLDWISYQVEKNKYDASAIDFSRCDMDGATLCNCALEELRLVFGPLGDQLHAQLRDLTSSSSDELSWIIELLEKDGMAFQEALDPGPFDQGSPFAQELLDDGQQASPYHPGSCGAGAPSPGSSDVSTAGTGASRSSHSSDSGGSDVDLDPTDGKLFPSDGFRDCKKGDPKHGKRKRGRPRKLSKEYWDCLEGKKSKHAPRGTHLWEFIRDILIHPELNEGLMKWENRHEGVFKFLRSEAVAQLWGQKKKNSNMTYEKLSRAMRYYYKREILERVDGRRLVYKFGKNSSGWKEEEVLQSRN
Method in brief: as §1

[7] = target: ETV1 (Homo sapiens, UniProt P50549 1-477); conditions: protein: recombinant; tags: N-terminal GST; dsDNA, one strand shown
ETV1, sequence (P50549 whole entry): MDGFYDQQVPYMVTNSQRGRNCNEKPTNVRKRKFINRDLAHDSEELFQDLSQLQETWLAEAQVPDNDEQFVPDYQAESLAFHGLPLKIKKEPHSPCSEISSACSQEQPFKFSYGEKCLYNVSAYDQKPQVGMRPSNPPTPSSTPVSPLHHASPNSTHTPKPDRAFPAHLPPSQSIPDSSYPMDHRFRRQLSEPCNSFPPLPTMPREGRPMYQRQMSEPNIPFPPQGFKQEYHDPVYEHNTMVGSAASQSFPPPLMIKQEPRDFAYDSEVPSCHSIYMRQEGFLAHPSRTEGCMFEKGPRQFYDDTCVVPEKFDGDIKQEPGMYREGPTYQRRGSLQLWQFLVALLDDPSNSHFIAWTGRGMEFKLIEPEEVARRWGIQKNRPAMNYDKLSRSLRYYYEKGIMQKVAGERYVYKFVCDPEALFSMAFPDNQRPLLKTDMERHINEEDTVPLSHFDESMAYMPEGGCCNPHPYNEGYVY
Method in brief: as §1

[8] = target: T4, ERF (Homo sapiens, UniProt P50548 1-548); conditions: protein: recombinant; tags: N-terminal GST; dsDNA, one strand shown
T4 sequence: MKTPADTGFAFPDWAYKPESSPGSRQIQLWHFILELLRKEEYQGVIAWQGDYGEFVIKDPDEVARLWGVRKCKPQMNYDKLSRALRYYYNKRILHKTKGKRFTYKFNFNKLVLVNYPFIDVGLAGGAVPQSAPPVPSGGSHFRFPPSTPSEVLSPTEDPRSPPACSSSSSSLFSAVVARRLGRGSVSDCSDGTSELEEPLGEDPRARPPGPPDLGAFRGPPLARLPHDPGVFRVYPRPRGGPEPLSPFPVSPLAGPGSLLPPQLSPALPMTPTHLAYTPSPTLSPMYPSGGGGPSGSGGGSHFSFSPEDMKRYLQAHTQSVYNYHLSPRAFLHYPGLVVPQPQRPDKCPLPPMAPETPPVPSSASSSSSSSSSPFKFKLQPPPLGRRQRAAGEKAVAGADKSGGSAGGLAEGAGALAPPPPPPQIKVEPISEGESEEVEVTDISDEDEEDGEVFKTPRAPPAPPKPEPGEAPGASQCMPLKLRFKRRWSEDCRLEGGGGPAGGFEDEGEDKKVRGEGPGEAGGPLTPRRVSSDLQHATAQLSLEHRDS
Method in brief: as §1

[9] = target: T5, ETV3L (Homo sapiens, UniProt Q6ZN32 1-361); conditions: protein: recombinant; tags: N-terminal GST; dsDNA, one strand shown
T5 sequence: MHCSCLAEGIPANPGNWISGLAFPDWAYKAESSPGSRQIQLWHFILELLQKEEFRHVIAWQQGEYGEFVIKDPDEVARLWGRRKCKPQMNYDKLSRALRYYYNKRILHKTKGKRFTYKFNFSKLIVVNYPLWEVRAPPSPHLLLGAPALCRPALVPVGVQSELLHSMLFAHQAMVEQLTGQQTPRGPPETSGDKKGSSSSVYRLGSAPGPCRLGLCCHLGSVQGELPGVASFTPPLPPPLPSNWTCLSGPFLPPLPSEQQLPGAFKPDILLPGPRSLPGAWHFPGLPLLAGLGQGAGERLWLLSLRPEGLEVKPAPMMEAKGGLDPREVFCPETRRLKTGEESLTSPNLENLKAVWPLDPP
Method in brief: as §1

[10] = target: T6, ETS2 (Homo sapiens, UniProt P15036 1-469); conditions: protein: recombinant; tags: N-terminal GST; dsDNA, one strand shown
T6 sequence: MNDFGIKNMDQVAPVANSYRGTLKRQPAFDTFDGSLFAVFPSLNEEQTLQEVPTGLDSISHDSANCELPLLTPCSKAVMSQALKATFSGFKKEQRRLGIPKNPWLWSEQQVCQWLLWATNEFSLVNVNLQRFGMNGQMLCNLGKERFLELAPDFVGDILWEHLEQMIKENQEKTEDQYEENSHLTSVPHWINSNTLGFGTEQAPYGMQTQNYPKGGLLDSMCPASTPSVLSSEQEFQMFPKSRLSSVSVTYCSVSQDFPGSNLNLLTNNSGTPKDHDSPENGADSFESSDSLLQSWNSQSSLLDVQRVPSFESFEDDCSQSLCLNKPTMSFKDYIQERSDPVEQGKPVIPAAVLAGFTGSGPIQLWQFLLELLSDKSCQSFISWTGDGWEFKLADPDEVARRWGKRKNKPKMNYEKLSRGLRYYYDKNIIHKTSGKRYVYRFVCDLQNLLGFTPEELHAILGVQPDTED
Method in brief: as §1

[11] = target: T7, SPDEF (Homo sapiens, UniProt O95238 1-335); conditions: protein: recombinant; tags: N-terminal GST; dsDNA, one strand shown
T7 sequence: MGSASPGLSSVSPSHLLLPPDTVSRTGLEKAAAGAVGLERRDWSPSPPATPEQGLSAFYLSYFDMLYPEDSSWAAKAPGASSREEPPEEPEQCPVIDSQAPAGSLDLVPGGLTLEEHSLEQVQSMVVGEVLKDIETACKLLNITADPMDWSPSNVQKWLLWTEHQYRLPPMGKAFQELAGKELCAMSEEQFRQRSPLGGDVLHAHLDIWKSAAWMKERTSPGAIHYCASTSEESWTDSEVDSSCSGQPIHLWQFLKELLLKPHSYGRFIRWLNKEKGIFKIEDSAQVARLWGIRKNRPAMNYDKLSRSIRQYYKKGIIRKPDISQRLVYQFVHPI
Method in brief: as §1

[12] = target: T8, ETV7 (Homo sapiens, UniProt Q9Y603 1-341); conditions: protein: recombinant; tags: N-terminal GST; dsDNA, one strand shown
T8 sequence: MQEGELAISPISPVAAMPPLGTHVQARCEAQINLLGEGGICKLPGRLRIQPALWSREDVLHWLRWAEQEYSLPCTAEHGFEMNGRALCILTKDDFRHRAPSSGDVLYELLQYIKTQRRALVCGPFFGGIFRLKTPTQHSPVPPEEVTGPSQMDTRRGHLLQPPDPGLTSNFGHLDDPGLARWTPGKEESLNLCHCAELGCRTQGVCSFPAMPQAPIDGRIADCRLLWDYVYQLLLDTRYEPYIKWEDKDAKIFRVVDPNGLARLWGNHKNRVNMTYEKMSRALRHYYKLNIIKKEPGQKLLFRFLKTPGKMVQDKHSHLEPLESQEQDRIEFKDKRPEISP
Method in brief: as §1

[13] = target: T9, ELF5 (Homo sapiens, UniProt Q9UKW6-2 1-255); conditions: protein: recombinant; tags: N-terminal GST; dsDNA, one strand shown
T9 sequence: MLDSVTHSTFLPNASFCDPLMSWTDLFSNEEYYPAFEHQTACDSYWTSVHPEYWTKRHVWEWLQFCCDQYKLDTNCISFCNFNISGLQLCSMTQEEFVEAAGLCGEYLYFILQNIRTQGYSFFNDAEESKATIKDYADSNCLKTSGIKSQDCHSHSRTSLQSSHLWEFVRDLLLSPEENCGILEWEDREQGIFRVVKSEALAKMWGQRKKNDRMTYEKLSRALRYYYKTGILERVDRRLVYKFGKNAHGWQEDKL
Method in brief: as §1

[14] = target: T10, ETV3 (Homo sapiens, UniProt P41162-2 1-143); conditions: protein: recombinant; tags: N-terminal GST; dsDNA, one strand shown
T10 sequence: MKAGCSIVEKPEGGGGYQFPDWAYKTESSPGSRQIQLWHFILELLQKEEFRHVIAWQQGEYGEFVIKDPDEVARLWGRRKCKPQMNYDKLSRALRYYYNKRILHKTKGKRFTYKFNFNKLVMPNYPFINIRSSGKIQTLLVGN
Method in brief: as §1

[15] = target: ETV6 (Homo sapiens, UniProt P41212 1-452); conditions: protein: recombinant; tags: N-terminal GST; dsDNA, one strand shown
ETV6, sequence (P41212 whole entry): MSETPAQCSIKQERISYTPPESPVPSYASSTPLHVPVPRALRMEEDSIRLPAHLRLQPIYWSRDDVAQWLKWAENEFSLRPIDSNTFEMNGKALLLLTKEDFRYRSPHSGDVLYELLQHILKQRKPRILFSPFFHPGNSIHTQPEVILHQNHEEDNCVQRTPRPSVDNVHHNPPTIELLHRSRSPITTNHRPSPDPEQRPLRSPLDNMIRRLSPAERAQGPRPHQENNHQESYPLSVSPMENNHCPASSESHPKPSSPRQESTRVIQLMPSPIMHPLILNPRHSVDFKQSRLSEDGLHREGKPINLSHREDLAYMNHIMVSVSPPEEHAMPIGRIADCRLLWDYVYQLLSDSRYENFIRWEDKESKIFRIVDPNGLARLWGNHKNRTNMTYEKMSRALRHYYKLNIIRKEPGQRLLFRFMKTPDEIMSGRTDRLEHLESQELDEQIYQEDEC
Method in brief: as §1

[16] = target: T11, FEV (Homo sapiens, UniProt Q99581 1-238); conditions: protein: recombinant; tags: N-terminal GST; dsDNA, one strand shown
T11 sequence: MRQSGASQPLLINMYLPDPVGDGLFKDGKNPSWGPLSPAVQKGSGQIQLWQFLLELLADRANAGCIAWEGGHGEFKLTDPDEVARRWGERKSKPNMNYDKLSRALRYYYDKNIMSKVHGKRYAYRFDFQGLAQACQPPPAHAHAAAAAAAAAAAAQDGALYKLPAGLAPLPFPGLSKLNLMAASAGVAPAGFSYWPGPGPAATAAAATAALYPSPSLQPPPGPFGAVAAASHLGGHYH
Method in brief: as §1

[17] = target: CRX (Homo sapiens, UniProt O43186 1-299); conditions: protein: recombinant; tags: N-terminal GST; dsDNA, one strand shown
CRX, sequence (O43186 whole entry): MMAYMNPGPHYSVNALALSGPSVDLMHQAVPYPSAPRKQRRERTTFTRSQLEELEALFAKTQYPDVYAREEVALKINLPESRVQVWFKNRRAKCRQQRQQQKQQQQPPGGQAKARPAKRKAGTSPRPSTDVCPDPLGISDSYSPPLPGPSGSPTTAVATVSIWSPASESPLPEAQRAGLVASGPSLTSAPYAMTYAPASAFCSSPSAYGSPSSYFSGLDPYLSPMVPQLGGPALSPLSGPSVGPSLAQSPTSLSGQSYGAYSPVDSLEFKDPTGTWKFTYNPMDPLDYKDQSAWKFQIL
Method in brief: as §1

Sequence | binding signal [1] | binding signal [2] | binding signal [3] | binding signal [4] | binding signal [5] | binding signal [6] | binding signal [7] | binding signal [8] | binding signal [9] | binding signal [10] | binding signal [11] | binding signal [12] | binding signal [13] | binding signal [14] | binding signal [15] | binding signal [16] | binding signal [17]
TCGATG | 1.11 fold enrichment (6-mer frequency, TF over GST control) | 1.26 fold enrichment (6-mer frequency, TF over GST control) | 1.2 fold enrichment (6-mer frequency, TF over GST control) | 1.09 fold enrichment (6-mer frequency, TF over GST control) | 1.03 fold enrichment (6-mer frequency, TF over GST control) | 1.1 fold enrichment (6-mer frequency, TF over GST control) | 1.11 fold enrichment (6-mer frequency, TF over GST control) | 1.08 fold enrichment (6-mer frequency, TF over GST control) | 1.15 fold enrichment (6-mer frequency, TF over GST control) | 1.03 fold enrichment (6-mer frequency, TF over GST control) | 1.07 fold enrichment (6-mer frequency, TF over GST control) | 1.17 fold enrichment (6-mer frequency, TF over GST control) | 1.07 fold enrichment (6-mer frequency, TF over GST control) | 1.1 fold enrichment (6-mer frequency, TF over GST control) | 1.09 fold enrichment (6-mer frequency, TF over GST control) | – | –
AATGGA | 1.05 fold enrichment (6-mer frequency, TF over GST control) | 1.12 fold enrichment (6-mer frequency, TF over GST control) | 1.08 fold enrichment (6-mer frequency, TF over GST control) | – | – | 1.05 fold enrichment (6-mer frequency, TF over GST control) | 1.07 fold enrichment (6-mer frequency, TF over GST control) | – | 1.08 fold enrichment (6-mer frequency, TF over GST control) | 1.09 fold enrichment (6-mer frequency, TF over GST control) | – | 1.03 fold enrichment (6-mer frequency, TF over GST control) | – | – | 1.12 fold enrichment (6-mer frequency, TF over GST control) | 1.09 fold enrichment (6-mer frequency, TF over GST control) | –
TAGATC | 1.06 fold enrichment (6-mer frequency, TF over GST control) | 1.49 fold enrichment (6-mer frequency, TF over GST control) | 1.13 fold enrichment (6-mer frequency, TF over GST control) | – | 1.2 fold enrichment (6-mer frequency, TF over GST control) | – | 1.04 fold enrichment (6-mer frequency, TF over GST control) | 1.18 fold enrichment (6-mer frequency, TF over GST control) | 1.13 fold enrichment (6-mer frequency, TF over GST control) | 1.13 fold enrichment (6-mer frequency, TF over GST control) | 1.43 fold enrichment (6-mer frequency, TF over GST control) | 1.06 fold enrichment (6-mer frequency, TF over GST control) | 1.02 fold enrichment (6-mer frequency, TF over GST control) | 1.09 fold enrichment (6-mer frequency, TF over GST control) | 1.02 fold enrichment (6-mer frequency, TF over GST control) | 1.06 fold enrichment (6-mer frequency, TF over GST control) | 1.51 fold enrichment (6-mer frequency, TF over GST control)
